{
  "source": "the supplement of paper PMC8728848",
  "assay_in_all_cases": "glycan array binding signal (z-score within array); higher = stronger binding",
  "conditions_in_all_cases": "glycan notation: IUPAC condensed, linker removed",
  "key": {"[1]": {"target": "Gal(b1-4)GlcNAc(b1-3)Gal(b1-3)GalNAc", "outline": "(§1)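 Glycan array data came from 3228 arrays in the Consortium for Functional Glycomics database, and only arrays with an available protein sequence were kept. Glycan names were put into IUPAC-condensed notation, and columns mapping to the same glycan were averaged. The binding signal is a within-array Z-score, averaged across arrays of one protein sequence run at different concentrations or buffers and across linkers. A negative Z-score can be read as non-binding.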"}, "[2]": {"target": "Gal(b1-4)GlcNAc(b1-3)Gal(b1-4)Glc", "outline": "as §1"}, "[3]": {"target": "Gal(b1-4)GlcNAc(b1-3)Gal(b1-4)GlcNAc(b1-3)Gal(b1-4)GlcNAc(b1-3)Gal(b1-4)GlcNAc(b1-3)Gal(b1-4)GlcNAc(b1-2)[Gal(b1-4)GlcNAc(b1-3)Gal(b1-4)GlcNAc(b1-3)Gal(b1-4)GlcNAc(b1-3)Gal(b1-4)GlcNAc(b1-3)Gal(b1-4)GlcNAc(b1-6)]Man(a1-6)[Gal(b1-4)GlcNAc(b1-3)Gal(b1-4)GlcNAc(b1-3)Gal(b1-4)GlcNAc(b1-3)Gal(b1-4)GlcNAc(b1-3)Gal(b1-4)GlcNAc(b1-2)Man(a1-3)]Man(b1-4)GlcNAc(b1-4)[Fuc(a1-6)]GlcNAc", "outline": "as §1"}, "[4]": {"target": "Gal(b1-4)GlcNAc(b1-6)[Gal(b1-4)GlcNAc(b1-3)]GalNAc", "outline": "as §1"}, "[5]": {"target": "Gal6S(b1-4)Glc6S", "outline": "as §1"}, "[6]": {"target": "GalNAc(b1-3)Gal(a1-4)Gal(b1-4)GlcNAc(b1-3)Gal(b1-4)Glc", "outline": "as §1"}, "[7]": {"target": "GalNAc(b1-4)GlcNAc(b1-2)Man(a1-3)[GalNAc(b1-4)GlcNAc(b1-2)Man(a1-6)]Man(b1-4)GlcNAc(b1-4)GlcNAc", "outline": "as §1"}, "[8]": {"target": "Glc(b1-4)Glc", "outline": "as §1"}, "[9]": {"target": "GlcNAc(a1-4)Gal(b1-4)GlcNAc(b1-3)Gal(b1-4)[Fuc(a1-3)]GlcNAc(b1-3)Gal(b1-4)[Fuc(a1-3)]GlcNAc", "outline": "as §1"}, "[10]": {"target": "GlcNAc(b1-2)[GlcNAc(b1-4)]Man(a1-3)[GlcNAc(b1-4)][GlcNAc(b1-2)[GlcNAc(b1-6)]Man(a1-6)]Man(b1-4)GlcNAc(b1-4)GlcNAc", "outline": "as §1"}, "[11]": {"target": "GlcNAc(b1-3)Gal(b1-4)GlcNAc(b1-3)Gal(b1-4)GlcNAc(b1-3)GalNAc", "outline": "as §1"}, "[12]": {"target": "Neu5Ac(a2-3)Gal(b1-3)GalNAc(b1-3)Gal(a1-4)Gal(b1-4)Glc", "outline": "as §1"}, "[13]": {"target": "Neu5Ac(a2-3)Gal(b1-3)GlcNAc(b1-3)GalNAc", "outline": "as §1"}, "[14]": {"target": "Neu5Ac(a2-3)Gal(b1-4)GlcNAc(b1-2)[Neu5Ac(a2-3)Gal(b1-4)GlcNAc(b1-6)]Man(a1-6)[Neu5Ac(a2-3)Gal(b1-4)GlcNAc(b1-2)Man(a1-3)]Man(b1-4)GlcNAc(b1-4)GlcNAc", "outline": "as §1"}, "[15]": {"target": "Neu5Ac(a2-3)Gal(b1-4)GlcNAc(b1-3)Gal(b1-4)GlcNAc(b1-3)Gal(b1-4)GlcNAc(b1-2)Man(a1-3)[Neu5Ac(a2-3)Gal(b1-4)GlcNAc(b1-3)Gal(b1-4)GlcNAc(b1-3)Gal(b1-4)GlcNAc(b1-2)Man(a1-6)]GalNAc", "outline": "as §1"}, "[16]": {"target": "Neu5Ac(a2-3)[GalNAc(b1-4)]Gal(b1-4)Glc", "outline": "as §1"}, "[17]": {"target": "Neu5Ac(a2-6)Gal(b1-4)GlcNAc(b1-2)Man(a1-3)[Man(a1-6)]Man(b1-4)GlcNAc(b1-4)GlcNAc", "outline": "as §1"}, "[18]": {"target": "Neu5Ac(a2-6)Gal(b1-4)GlcNAc(b1-2)Man(a1-3)[Neu5Ac(a2-3)Gal(b1-4)GlcNAc(b1-2)Man(a1-6)]Man(b1-4)GlcNAc(b1-4)GlcNAc", "outline": "as §1"}, "[19]": {"target": "Neu5Ac(a2-6)Gal(b1-4)GlcNAc(b1-2)[Neu5Ac(a2-6)Gal(b1-4)GlcNAc(b1-4)]Man(a1-3)[GlcNAc(b1-4)][Neu5Ac(a2-6)Gal(b1-4)GlcNAc(b1-2)[Neu5Ac(a2-6)Gal(b1-4)GlcNAc(b1-6)]Man(a1-6)]Man(b1-4)GlcNAc(b1-4)GlcNAc", "outline": "as §1"}, "[20]": {"target": "Neu5Ac(a2-6)Gal(b1-4)GlcNAc(b1-3)Gal(b1-4)GlcNAc(b1-3)GalNAc", "outline": "as §1"}, "[21]": {"target": "Neu5Ac(a2-6)Gal(b1-4)GlcNAc(b1-6)[Gal(b1-3)GlcNAc(b1-3)]Gal(b1-4)Glc", "outline": "as §1"}, "[22]": {"target": "Neu5Ac(a2-6)Gal(b1-4)GlcNAc(b1-6)[Gal(b1-3)]GalNAc", "outline": "as §1"}, "[23]": {"target": "Neu5Ac(a2-8)Neu5Ac(a2-8)Neu5Ac(a2-8)Neu5Ac(a2-3)[GalNAc(b1-4)]Gal(b1-4)Glc", "outline": "as §1"}, "[24]": {"target": "Neu5Gc(a2-8)Neu5Gc(a2-3)Gal(b1-4)GlcNAc", "outline": "as §1"}},
  "note": "The sample as a whole holds a higher share of the strongest signals than the screen did.",
  "data": [
    {"binder": "PX14343C-bfa-541-26-541 (Bacteroides fragilis) (protein) KAPLDEIADDSFWSDETLVKYYVNDLYSEISVDGLQLQENRSDNSVSAQRDKYRASWFKFNYDMVSASDPQDDDVWEDYYVKVRKCNRFFERIGTSTIEESEKSRLTGEVHFLRAMFYFEMVKRYGGVILLDKVLTMEDNWEIPRSSEKECYDFILEDLKKATEMLPASYGSREKGRATKGAAYALKSRVELYDKRYEDVIKSCAEVYKLGYELVDGTTPEKYRSIWWTTNKDNKEIIFDVQYKSPDVYNNMMVCNMVTYINDKYGDRGWGGLGPTQELIDAFEMADGTPATQYSQAPADQVFDINTCGIYEGREPRFYANIVFHGSQIFFNADKGAVTVDRYLMDTPDKGDGSLTGYNVWKWIDYDNYNYPYAGAGSPDFSTNWIILRYAEIYLNDAEARLETGDVEGARKAVNMIRQRVGLPDLTESDPEKLRELIRKERRIEFAFEEQRFYDVRRWKIGPETQTTLHGVRFVSPTEFKVTKTDIRTWNDRLYLTPVPHDEIVRSSVLKQNLGY", "values": [
      {"measurement": "glycan array binding signal (z-score)", "setting": "[1]", "result": -0.401},
      {"measurement": "glycan array binding signal (z-score)", "setting": "[2]", "result": 0.261},
      {"measurement": "glycan array binding signal (z-score)", "setting": "[3]", "result": 0.758},
      {"measurement": "glycan array binding signal (z-score)", "setting": "[4]", "result": 0.249},
      {"measurement": "glycan array binding signal (z-score)", "setting": "[5]", "result": 1.46},
      {"measurement": "glycan array binding signal (z-score)", "setting": "[6]", "result": -0.667},
      {"measurement": "glycan array binding signal (z-score)", "setting": "[7]", "result": 3.4},
      {"measurement": "glycan array binding signal (z-score)", "setting": "[8]", "result": -0.686},
      {"measurement": "glycan array binding signal (z-score)", "setting": "[9]", "result": 1.91},
      {"measurement": "glycan array binding signal (z-score)", "setting": "[10]", "result": 0.147},
      {"measurement": "glycan array binding signal (z-score)", "setting": "[11]", "result": -0.553},
      {"measurement": "glycan array binding signal (z-score)", "setting": "[12]", "result": 0.978},
      {"measurement": "glycan array binding signal (z-score)", "setting": "[13]", "result": 0.246},
      {"measurement": "glycan array binding signal (z-score)", "setting": "[14]", "result": 0.43},
      {"measurement": "glycan array binding signal (z-score)", "setting": "[15]", "result": 5.05},
      {"measurement": "glycan array binding signal (z-score)", "setting": "[16]", "result": 3.41},
      {"measurement": "glycan array binding signal (z-score)", "setting": "[17]", "result": 3.29},
      {"measurement": "glycan array binding signal (z-score)", "setting": "[18]", "result": 0.23},
      {"measurement": "glycan array binding signal (z-score)", "setting": "[19]", "result": -0.339},
      {"measurement": "glycan array binding signal (z-score)", "setting": "[20]", "result": -0.036},
      {"measurement": "glycan array binding signal (z-score)", "setting": "[21]", "result": 5.89},
      {"measurement": "glycan array binding signal (z-score)", "setting": "[22]", "result": -0.647},
      {"measurement": "glycan array binding signal (z-score)", "setting": "[23]", "result": 1.9},
      {"measurement": "glycan array binding signal (z-score)", "setting": "[24]", "result": -0.342}
    ]}
  ]
}
